Test results reported in PubChem BioAssay AID652042 (Broad Institute, 2013).
Among all 1,100 compounds or so, about 350 (32%) were called active. No rule for the calls is given here. A selection follows. Results with a measured potency or affinity are listed apart.

Assay: viability loss in CEM21 cells – cell-based, CellTiter-Glo luminescence, cherry-picked, cytotoxicity control for viral fusion inhibitor project, dose response (AID 652042)
Conditions: CellTiter-Glo ATP luminescence, 24 h; series mostly up to 35 µM

| SMILES | activity change, negative = cytotoxicity |
| --- | --- |
| CCN(CC)S(=O)(=O)c1ccc(N2CCCC2)c(NC(=O)Cc2cc(OC)c(OC)c(OC)c2)c1 | inactive |
| O=C(c1cccc(S(=O)(=O)N2CCN(c3ccccc3)CC2)c1)N1CCCC(C(F)(F)F)C1 (stereo unspecified) | inactive |
| O=C1CCCCC1Sc1nnc(-c2ccc3c(c2)OCO3)o1 (stereo unspecified) | inactive |
| O=C(CN1C(=O)c2ccccc2S1(=O)=O)c1ccc2c(c1)OCCO2 | inactive |
| Cc1ccccc1S(=O)(=O)NC(=O)C1(C)CCN1C(=O)CCc1ccc(Cl)cc1Cl (stereo unspecified) | inactive |
| COc1ccc([C@@H]2[C@@H]3C(=O)N(C(C)(C)C)C(=O)[C@@H]3[C@]3(CC(C)C)C(=O)N(c4cccc(F)c4)C(=O)N23)cc1 | inactive |
| COc1ccc(-c2cc(C(=O)NNC(=S)NC(=O)c3c(-c4ccccc4)noc3C)[nH]n2)cc1 | inactive |
| Cc1onc(-c2ccccc2)c1C(=O)Nc1ccc(Br)cc1Cl | inactive |
| CC1(Cc2ccc(Cl)cc2)C(=O)Nc2ccc(S(=O)(=O)NC3CCCCC3)cc21 (stereo unspecified) | inactive |
| O=C(Nc1cccn(Cc2c(Cl)cccc2Cl)c1=O)c1ccc(Cl)cc1 | inactive |
| CCCCOc1ccc(S(=O)(=O)Nc2cccnc2)cc1 | inactive |
| CCCNC(=O)C[C@@H]1C[C@H]2c3cc(NC(=O)Cc4ccncc4)ccc3O[C@H]2[C@H](CO)O1 | inactive |
| CC1CCN(S(=O)(=O)c2cc(C(=O)N3CCN(c4ccccc4)CC3)ccc2Br)CC1 | inactive |
| COc1ccccc1S(=O)(=O)N[C@H]1CC[C@H](CC(=O)N2CCN(C)CC2)O[C@H]1CO | inactive |
| Cc1ccc(C2CC(=O)c3cnc(N4CCc5ccccc5C4)nc3C2)cc1 (stereo unspecified) | inactive |
| O=C(Cc1ccncc1)N[C@H]1CC[C@@H](CCn2cc(-c3ccccc3F)nn2)O[C@@H]1CO | inactive |
| CN(C)Cc1cn(CC[C@@H]2CC[C@H](N)[C@H](CO)O2)nn1 | inactive |
| CC[C@@]12C(=O)N(c3ccccc3)C(=O)N1[C@H](c1cccc(C)c1)[C@@H]1C(=O)N(Cc3ccccc3)C(=O)[C@@H]12 | inactive |
| CC(C)(C)n1nnnc1C(c1cccs1)N(Cc1cccnc1)Cc1ccco1 (stereo unspecified) | inactive |
| CC(C)(C)NC(=O)C(c1ccccc1)N(Cc1cccs1)C(=O)c1csnn1 (stereo unspecified) | inactive |
| COc1ccc(N2C(=O)N3[C@H](c4ccc(Cl)cc4)[C@@H]4C(=O)N(C5CCCCC5)C(=O)[C@@H]4[C@]3(C)C2=O)cc1 | inactive |
| CCn1ncc(C2=NOC(C(=O)Nc3ccc(C)cc3)C2)c1C (stereo unspecified) | inactive |
| c1csc(-c2csc3ncnc(NCCCN4CCOCC4)c23)c1 | inactive |
| O=C(C[C@@H]1C[C@@H]2c3cc(NC(=O)C4CCC4)ccc3O[C@@H]2[C@@H](CO)O1)NCC(F)(F)F | inactive |
| CS(=O)(=O)N1CCc2cc(-c3csc(NC(=O)Cc4cccs4)n3)ccc21 | inactive |
| CCNC(=O)C[C@H]1CC[C@@H]2[C@@H](COc3ccc(NC(=O)Cc4cccs4)cc3C(=O)N2C)O1 | inactive |
